# Results with a measured potency or affinity are listed apart. Active and inactive are the calls of the source. The rule behind the calls is not given here.
# Test: SV40 cytopathic effect inhibition and cytotoxicity, confirmation, BSC cells, set 3 (AID 485276)
# Settings: series mostly up to 200 µM
row,Structure (SMILES),outcome
1,Oc1c(Cl)cc(Cl)cc1Sc1cc(Cl)cc(Cl)c1O,inactive
2,CC(C)(c1ccc(O)cc1)c1ccc(Cl)cc1,inactive
3,CC(C)(c1ccccc1)n1nnc(-c2ccccc2)n1,inactive
4,Oc1ccc(C2(c3ccc(O)cc3)CC2)cc1,inactive
5,Oc1ccc(Oc2ccc(O)cc2)cc1,inactive
6,Oc1ccc(Cl)cc1Cc1cc(Cl)ccc1O,inactive

# Reference: PubChem BioAssay AID485276 (Southern Research Specialized Biocontainment Screening …, 2010)
